SMILES strings stand for the structures. Active and inactive are the calls of the source. The calls were made as follows: active = hit-call score of the fitted dose curve at least 0.9, where 1 is the maximum; inactive = score below 0.9.

Read-out in this assay: TIMP metallopeptidase inhibitor 1 (TIMP1), TIMP1 (gene 7076)
Put plainly: BSK_hDFCGF_TIMP1: BioMAP Diversity Plus: hDFCGF Assay for TIMP metallopeptidase inhibitor 1 (TIMP1) Biomarker Activity (AID 2283062). To be noted: primary human foreskin fibroblasts; actives raise or lower the signal. A digest of the protocol: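 Human skin fibroblasts (primary), hDFCGF system; compound exposure 24 h; TIMP-1 by ELISA; bidirectional fit vs DMSO negative control; overt cytotoxicity by SRB in parallel wells.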
For the compound `C[C@]12CC[C@@H]3c4ccc(O)cc4CC[C@H]3[C@@H]1CC[C@H]2O`, the outcome was inactive.

Take `O=c1ccc2ccccc2o1`: the result was inactive.

Turning to `Cc1cccc2ccccc12`, the result was inactive. `Clc1ccccc1C(c1ccccc1)(c1ccccc1)n1ccnc1`: the AC50 is 9.85 µM (active). With `CCCOC(=O)c1cc(O)c(O)c(O)c1`, the outcome was inactive. For the compound `COc1ccc2cc(S(=O)(=O)N[C@H](CC(=O)N[C@H](Cc3ccc(CN4[C@H](C)CCC[C@@H]4C)cc3)C(=O)N(C)C(C)C)c3ccc4c(c3)OCO4)ccc2c1`, the AC50 was 37.4 µM (active). Turning to `CN(C)c1ccc(C(=C2C=CC(=[N+](C)C)C=C2)c2ccc(N(C)C)cc2)cc1`, the AC50 is 1.95 µM (active).

Turning to `O=c1c(-c2ccc(O)cc2)coc2cc(O)cc(O)c12`, the result was inactive. For `O=C=NCCCCCCN=C=O`, the outcome was inactive.

On to `O=C1c2ccccc2C(=O)N1CCc1noc(-c2ccc(CN3CCCCCC3)s2)n1`, for which the outcome was inactive.

Turning to `Cc1c2ccccc2c(C)c2c1ccc1ccccc12`, the result was inactive.

Consider `O=C(O)Cc1cc(I)c(Oc2ccc(O)c(I)c2)c(I)c1`, for which the outcome was inactive.

As for `CN1C(=O)CC[C@H]1c1cccnc1`, the outcome was inactive. On the same count and under the same terms, in the case of `O=C(OCCCCCCOC(=O)c1ccccc1)c1ccccc1` it was “inactive”.

In the case of `CCN(CC)C(=O)c1cc(S(=O)(=O)Cc2ccccc2)c(N2CCC(c3ccccc3)CC2)cc1N(CC)CCN(C)C`, the outcome was inactive. `c1ccc2n[nH]nc2c1`: the outcome was inactive.

Regarding `c1ccc(C[n+]2cccc3ccccc32)cc1`, the outcome was inactive. As for `CC(=O)N1CCN(c2ccc(OC[C@H]3CO[C@](Cn4ccnc4)(c4ccc(Cl)cc4Cl)O3)cc2)CC1`, the AC50 is 35.4 µM (active). Consider `CCCCCCCCOc1ccc(C(=O)c2ccccc2)c(O)c1`, for which the outcome was inactive. As to `CCCC(=O)OCCC(C)C`, the result was inactive. For `COCC(C)OCC(C)OCC(C)O` (stereo not drawn), the outcome was inactive. For `CCCCCc1ccc(N)cc1`, the result was inactive. Same read-out and setting: in the case of `c1ccc2ccccc2c1` it was “inactive”. Turning to `Cc1cc(F)ccc1-c1cc(N2CC[C@@H](O)[C@H]2CO)ncc1N(C)C(=O)C(C)(C)c1cc(C(F)(F)F)cc(C(F)(F)F)c1`, the concentration at half-maximal activity (AC50) was 12.4 µM (active).

Turning to `CC(C)(C)c1cc(/C=C2\SC(N)=NC2=O)cc(C(C)(C)C)c1O`, the AC50 is 31 µM (active). For the compound `Cc1cc2c(cc1C(F)(F)F)N(C(=O)Nc1ccc(Oc3cccnc3C)nc1)CC2`, the result was inactive.

For the compound `Oc1ccc2ccccc2c1`, the result was inactive. Consider `CC[C@H](NC(=O)c1cc(F)ccc1NS(=O)(=O)c1cccc2cccnc12)c1ccccc1`, for which the result was inactive. Consider `O=C(Nc1ccc(Cl)cc1)Nc1ccc(Cl)c(Cl)c1`, for which the result was inactive. For the compound `O=C(O)Cn1c(=O)n(Cc2ccc(Br)cc2F)c(=O)c2ccc(Cl)cc21`, the outcome was inactive. Turning to `NC(=O)c1nc(-c2cccc(-c3cc(F)ccc3OCC(F)(F)C(F)(F)F)c2)n[nH]1`, the AC50 is 35.5 µM (active).

Consider `OC12N=C(c3ccccc3)SC1Cc1cc(Cl)ccc12` (stereo not drawn), for which the outcome was inactive.

Turning to `Cc1ncc(CO)c(CO)c1O`, the result was inactive.

`CN(C)C(=O)C1(N2CCCCC2)CCN(CC[C@@]2(c3ccc(Cl)c(Cl)c3)CN(C(=O)c3ccccc3)CCO2)CC1`: the AC50 was 24.8 µM (active). Take `CCCCCCCCCC(=O)O`: the result was inactive.

For `O=C(O)c1ccccc1C(=O)OCc1ccccc1`, the outcome was inactive. For `OCCO`, the result was inactive. For `CC1(C)NC(=O)N(c2ccc([N+](=O)[O-])c(C(F)(F)F)c2)C1=O`, the outcome was inactive.

The record behind these values is PubChem BioAssay (EPA / NIEHS).
